The target in assay [1] is Cellular tumor antigen p53 (Homo sapiens) (UniProt P04637). The assay is described as follows: TOX21_p53_BLA_p4_ratio: Tox21 HCT-116 p53 Agonism Beta-lactamase Assay, Ratio, Phase 4 (AID 2283601). An outline of the steps: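 HCT116 cells carrying an inducible beta-lactamase reporter were plated at 4000 cells/well, rested 5 h, then exposed to compounds in DMSO (217-fold dilution) for 16 h at 37C. CCF4-AM substrate was loaded 2 h at room temperature; 460/530 nm emission ratio scored gain-of-signal versus DMSO.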

Assay [2] in a line: ACEA_ER_AUC_viability: ACEA Biosciences xCELLigence Real-Time Cell Analysis on Estrogen Receptor Agonism for Viability (AID 2283782).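 Also: continuous compound exposure with impedance area under curve over 80 h; hit means loss of impedance signal meaning reduced cell growth or viability.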 An outline of the steps:
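T-47D human breast cells in phenol red-free RPMI1640 with 10% charcoal-stripped FBS were dosed with an 8-point 1:4 dilution series from 100 uM top final concentration, in duplicate. Impedance-based growth was followed for 80 h; AUC analysed versus DMSO.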

The nature of assay [3]: CEETOX_H295R_MTT_cell_viability: Viability Assessment in the CeeTox HT-H295R MTT Assay (AID 2283718; active = hit-call score of the fitted dose curve at least 0.9, where 1 is the maximum; inactive = score below 0.9). An outline of the steps: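 H295R cells prestimulated 48 h with 10 uM forskolin, then exposed 48 h to test chemical (0.1% DMSO final). Viability by MTT (0.5 mg/ml, 4 h, 37 C), absorbance 570/650 nm; percent change versus DMSO, bidirectional fit.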
Assay [4] concerns Thyroperoxidase (TPO), gene 54314. In words: CCTE_Simmons_AUR_rTPO: CCTE's Amplex UltraRed Assay for Thyroperoxidase (TPO) Inhibition, Simmons Lab (AID 2283662). An outline of the steps:
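Endpoint is decreased Amplex UltraRed fluorescence after a 30-min, 37C reaction of rat thyroid microsomes with 300 uM H2O2. Eight test concentrations (5 nM–87.5 uM final) in 0.5% DMSO, three biological replicates each.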

Assay [5] in a line: CCTE_Simmons_CellTiterGLO_HEK293T: Viability Assessment in CCTE's Assays for Thyroperoxidase (TPO) Inhibition, Simmons Lab (AID 2283665). An outline of the steps: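 Cytotoxicity counter-screen: human HEK293T cells in low-serum (1% FBS) medium receive test chemical, 5 nM to 87.5 uM final, for 24 h; ATP is quantified by luciferase luminescence.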
Assay [6] deals with Luciferin 4-monooxygenase (Photinus pyralis) (UniProt P08659). The assay is described as follows: CCTE_Simmons_QuantiLum_inhib_2: CCTE's Firefly Luciferase Inhibition Assay, Simmons Lab (AID 2283767). An outline of the steps:
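Counter-screen for nonspecific enzyme inhibition: purified firefly luciferase incubated 30 min at 37C with chemicals up to 87.5 uM final, then luminescence measured after luciferin/dATP injection; activity fitted against DMSO baseline.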

For a further assay, the target named is AR (gene 367) (UniProt P10275). In words: ACEA_AR_agonist_80hr: ACEA Biosciences xCELLigence Real-Time Cell Analysis on Androgen Receptor Agonism for Proliferation (AID 2283783).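 Also: hits increase impedance growth signal above DMSO baseline.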 An outline of the steps:
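22Rv1 human prostate cancer cells were seeded after preconditioning in assay medium and monitored overnight, then dosed in an eight-point 1:4 dilution series from 100 uM (≤0.5% DMSO). Impedance-based growth was read at 80 h, gain-of-signal versus DMSO.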

The text below walks through data of PubChem BioAssay (EPA / NIEHS).

Results filed as inconclusive are left out. Active and inactive are the calls of the source. The calls were made as follows, unless noted: active = hit-call score of the fitted dose curve at least 0.9, where 1 is the maximum; inconclusive = response in the unintended direction; inactive = score below 0.9.

Cellular tumor antigen p53 (Homo sapiens), sequence (P04637 whole entry, looked up): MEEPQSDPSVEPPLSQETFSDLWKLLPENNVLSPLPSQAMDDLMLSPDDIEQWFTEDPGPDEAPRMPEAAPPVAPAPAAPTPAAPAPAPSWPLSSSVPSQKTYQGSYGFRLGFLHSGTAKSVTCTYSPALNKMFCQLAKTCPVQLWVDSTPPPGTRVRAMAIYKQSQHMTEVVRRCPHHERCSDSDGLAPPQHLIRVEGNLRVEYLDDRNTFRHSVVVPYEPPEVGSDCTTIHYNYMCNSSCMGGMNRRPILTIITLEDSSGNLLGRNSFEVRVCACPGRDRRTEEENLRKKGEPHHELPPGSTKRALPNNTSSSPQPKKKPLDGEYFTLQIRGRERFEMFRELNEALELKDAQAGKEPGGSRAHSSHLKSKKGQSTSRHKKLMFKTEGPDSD
AR (gene 367), sequence (P10275 whole entry, looked up): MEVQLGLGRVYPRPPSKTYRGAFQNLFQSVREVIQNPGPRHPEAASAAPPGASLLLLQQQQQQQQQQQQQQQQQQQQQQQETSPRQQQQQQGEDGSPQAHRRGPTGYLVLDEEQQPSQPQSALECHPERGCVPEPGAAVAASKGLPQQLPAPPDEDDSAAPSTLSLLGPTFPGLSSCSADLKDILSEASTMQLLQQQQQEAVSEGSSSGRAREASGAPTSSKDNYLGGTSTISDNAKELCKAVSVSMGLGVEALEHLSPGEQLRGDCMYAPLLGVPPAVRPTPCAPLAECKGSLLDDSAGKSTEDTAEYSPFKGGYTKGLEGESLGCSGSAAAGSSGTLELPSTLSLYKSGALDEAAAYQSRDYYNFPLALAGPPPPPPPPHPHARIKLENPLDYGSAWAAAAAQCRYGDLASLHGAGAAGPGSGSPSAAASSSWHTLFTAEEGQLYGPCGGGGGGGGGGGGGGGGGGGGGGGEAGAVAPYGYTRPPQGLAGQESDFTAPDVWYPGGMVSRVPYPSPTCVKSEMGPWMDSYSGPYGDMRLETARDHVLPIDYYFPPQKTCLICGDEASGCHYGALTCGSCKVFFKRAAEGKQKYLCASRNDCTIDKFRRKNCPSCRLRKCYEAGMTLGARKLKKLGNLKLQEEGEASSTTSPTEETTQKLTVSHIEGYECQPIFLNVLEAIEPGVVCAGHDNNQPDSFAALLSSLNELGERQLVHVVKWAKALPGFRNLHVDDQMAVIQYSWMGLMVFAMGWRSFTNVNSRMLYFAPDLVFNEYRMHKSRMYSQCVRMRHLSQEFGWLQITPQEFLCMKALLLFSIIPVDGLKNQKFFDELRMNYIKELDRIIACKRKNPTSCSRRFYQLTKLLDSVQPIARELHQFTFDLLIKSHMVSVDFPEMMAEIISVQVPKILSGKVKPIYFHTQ
Luciferin 4-monooxygenase (Photinus pyralis), sequence (P08659 whole entry, looked up): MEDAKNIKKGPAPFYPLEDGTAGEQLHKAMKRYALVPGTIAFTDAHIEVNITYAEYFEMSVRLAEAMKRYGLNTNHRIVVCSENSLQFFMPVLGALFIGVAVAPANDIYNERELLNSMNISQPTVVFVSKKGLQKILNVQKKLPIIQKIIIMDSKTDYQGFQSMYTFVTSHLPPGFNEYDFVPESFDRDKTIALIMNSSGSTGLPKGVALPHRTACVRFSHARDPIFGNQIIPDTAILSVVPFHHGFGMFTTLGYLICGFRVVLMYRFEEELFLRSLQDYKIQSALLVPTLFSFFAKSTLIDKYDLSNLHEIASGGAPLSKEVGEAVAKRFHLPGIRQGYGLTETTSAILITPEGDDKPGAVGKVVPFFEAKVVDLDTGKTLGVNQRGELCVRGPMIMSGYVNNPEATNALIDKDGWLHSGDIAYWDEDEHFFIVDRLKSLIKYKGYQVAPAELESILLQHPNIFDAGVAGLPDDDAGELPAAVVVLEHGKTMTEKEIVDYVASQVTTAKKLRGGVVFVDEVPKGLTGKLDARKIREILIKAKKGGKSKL

For orientation: AC50 means the midpoint of the concentration-response curve, whichever way the signal moves. In the case of `O=C1c2c(O)ccc(Nc3ccc(CCO)cc3)c2C(=O)c2c([N+](=O)[O-])ccc(O)c21`, the result in assay [1] was inactive. The AC50 in assay [2] was 88.8 µM (active).

`CN1CN(C)CN(C)C1`: the result in assay [3] and in assay [2] was inactive.

Take `CC(C)OC(=O)COc1ccc(Cl)cc1Cl`: the outcome in assay [1] was inactive. In assay [2], the AC50 is 66.8 µM (active).

For `Cc1ccc(O)cn1`, the outcome in assay [4], in assay [5] and in assay [6] was inactive.

As for `COCCOCCC[Si](C)(O[Si](C)(C)C)O[Si](C)(C)C`, the result in the assay with AR (gene 367) was inactive.

`CCCCCCCC/C=C\CCCCCCCC(=O)OCC(O)CO` (stereo unspecified): the AC50 with AR (gene 367) was 27.9 µM (active).
